Screen size: about 69,000 compounds; about 8,600 (12%) showed an effect of 50% or more. The list comes from a sample in which strong results are over-represented; it also holds similar structures and randomly drawn compounds.

The assay concerns Plasmodium berghei. Description: Screen against P. berghei liver stage (PbLuc), transformed with Luciferase, at 10uM. The format is functional, HepG2. To be noted: tested at 10 uM.
For `c1ccc(Cc2cccc(C3CCCN3C3CCOCC3)n2)cc1` (configuration not stated), the INHIBITION worked out at 32.921%.
The same measure for `COc1c(C)cnc(CNCC(C)C)c1C`: 11.95%; for `COc1ccc(CN2CCc3[nH]nc(C(=O)N(C)C)c3C2)cc1`: 21.1%.
With `CCCN1CC2(CCN(c3ccc(C(C)=O)cn3)CC2)CC1C(=O)O` (configuration not stated), the INHIBITION is given as -12.5%.
In the case of `COc1cccc(CNC(=O)c2nc3c(o2)CN(S(C)(=O)=O)C3)c1`, the INHIBITION was 52.6%.
Regarding `Cc1noc(C)c1CN(C)C(=O)c1ccc(C(F)(F)F)nc1`, the INHIBITION is -9.37%.
Consider `N#Cc1cnn(-c2ccc(C(=O)Nc3ccccn3)cc2)c1N`, for which the INHIBITION is listed as 28.7%.
For `O=C1CCN(C(=O)c2ncoc2-c2ccco2)c2ncccc2N1`, the INHIBITION is recorded as 15.1%.
Turning to `CCC(=O)N1CCCC1c1ccsc1` (configuration not stated), the INHIBITION is 50.4%.
Turning to `CCn1ccc(-c2cc(NCCCOc3ccccc3C)nc(C)n2)n1`, the INHIBITION worked out at 82.4%.
As to `CCn1nc(C)c2nc(C(C)C)nc(N3CCN(C)CC3)c21`, the INHIBITION is -10.1%.
As for `Cc1nonc1NC(=O)CCn1cc(Br)ccc1=O`, the INHIBITION was 20.3%.
On to `Nc1cc(-c2c[nH]nc2C2CCCCN2C(=O)C2CCCC2)ccn1` (configuration not stated), for which the INHIBITION was 59.9%.
On to `O=C(CC1CCCO1)NS(=O)(=O)Cc1cc(-c2ccccc2)no1` (configuration not stated), for which the INHIBITION is given as 25%.
Regarding `CC(C)COC1CCN(C(=O)c2ccc(C(F)(F)F)[nH]c2=O)CC1`, the INHIBITION is 63.5%.
For the compound `Cc1cc(CN(C)C(=O)C(c2ccccc2)N2CCSCC2)no1` (configuration not stated), the INHIBITION is 17.5%.
Regarding `O=C(c1csc(-c2ccc(C(F)(F)F)cc2)n1)N1CCCNCC1`, the INHIBITION is 62.1%.
On to `O=C(c1cccc(-c2ccc(F)cc2)c1)N1CCC2(CC1)[C@H](O)C[C@@H]2O`, for which the INHIBITION was -8.47%.
Regarding `Cc1nc(C2CCCN2CC(=O)NCCOc2cccc(F)c2)no1` (configuration not stated), the INHIBITION is reported as 2.8815%.
In the case of `Cc1ccc(OCC(C)NS(=O)(=O)Cc2ccon2)cc1` (configuration not stated), the INHIBITION was found to be 48.5%.
As to `CN(Cc1cccs1)c1nc2c(cnn2C(C)(C)C)c(=O)[nH]1`, the INHIBITION came to 53.5%.
Take `Cc1cc(C(=O)N2CC[C@H]3[C@H](C[C@@H](CN4CCCC4)N3C)C2)c(C)o1`: the INHIBITION worked out at 39.5%.
The same measure for `CCC(=O)N1CCC(Cc2ccccc2-c2ccccc2F)(C(N)=O)C1` (configuration not stated): 29.2%.
The same measure for `O=C(COc1cccc(F)c1)N1C[C@H](CO)C[C@H](CN2CCCC2)C1`: 10.42%; for `Cc1ccc(CN(Cc2c[nH]cn2)C2CC(C)(C)NC(C)(C)C2)o1`: 19.3%.
The same measure for `Cc1ccccc1OC1CCN(CC(=O)Nc2cnn(C)c2C)CC1`: 33.2%.
Take `CCN1CCO[C@]2(CCC[C@H]2COCc2csc(C)n2)C1`: the INHIBITION stood at 52.9%.
As to `CC(=O)N1CCCC1c1ccc(-c2c(C)noc2C)cn1` (configuration not stated), the INHIBITION is given as 25.6%.
With `Cc1cc(C)n(CC2CN(Cc3cc(C)on3)CCO2)n1` (configuration not stated), the INHIBITION came to 16%.
For the compound `COc1ccc(Cl)cc1S(=O)(=O)N(C)CC(=O)Nc1ccon1`, the INHIBITION was -44.8%.
On to `COc1ccc(CNC(C)c2cn[nH]c2C)cc1` (configuration not stated), for which the INHIBITION was 11.8%.
Regarding `CC(=O)N1CCN(C2CCc3ccccc32)CC1` (configuration not stated), the INHIBITION was determined as 64.7%.
On to `Cc1ccc(CN2CCOC(c3cnccn3)C2)s1` (configuration not stated), for which the INHIBITION was determined as 16.82%.
The same measure for `CC(=O)N1CCCC(C(=O)NCCOc2cc(C)cc(C)c2)C1` (configuration not stated): -33.7%.
Consider `O=C(CN1CCC(c2ccnn2CCO)CC1)NCC1CCCCC1`, for which the INHIBITION is -17.6%.
The same measure for `c1ccc(OCC2C[C@@H]3[C@@H](C2)OCCN3Cc2ccoc2)nc1` (some centres not stated): 54.4%.
`Cc1cccc(CN2CCc3nnc(Cn4cccc4)n3CC2)n1`: the INHIBITION turned out to be 23.5%.
The same measure for `Cc1csc(N2CCCN(C(=O)Cn3cncn3)CC2)n1`: -52.5%.
In the case of `COc1cc(CN(Cc2ccccn2)CC(C)C)cc2c1OCO2`, the INHIBITION was 36.2%.
Take `CCNc1c(NC(=O)C2CC2)c(=O)oc2ccccc12`: the INHIBITION was determined as -21.9%.
With `CN1CCC(CCNC(=O)c2ccc(N(C)S(C)(=O)=O)cc2Cl)CC1`, the INHIBITION is on record as 8.47%.
Take `O=C(NCCCn1nc2ccccn2c1=O)NCC(C1CC1)C1CC1`: the INHIBITION amounted to -20%.
`Cc1cncc(C2CCCN2CC(N)=O)n1` (configuration not stated): the INHIBITION was 35%.
With `COCC1CN(c2ccncn2)Cc2cnn(CC3CCCC3)c21` (configuration not stated), the INHIBITION was determined as 19.5%.
As for `CN1CCCc2cc(CNC(=O)c3cccnc3O)ccc21`, the INHIBITION amounted to -18.8%.
With `COc1ncnc(N)c1CNCCc1ccc(-n2cccn2)cc1`, the INHIBITION came to 16.8%.
`Cc1nc2c(C#N)cnn2c(C)c1CCC(=O)N(C)C1CC1`: the INHIBITION is 28.5%.
The same measure for `CNC(=O)CS(=O)(=O)C1CCN(S(=O)(=O)c2ccccc2Cl)CC1`: 25.8%; for `Cc1nn(C)c2cnn(CC(=O)NCc3cccs3)c12`: 8.49%.
With `CCc1csc(C2CCCN(C(=O)c3ccc4[nH]nnc4c3)C2)n1` (configuration not stated), the INHIBITION was found to be -10.1%.
As for `CCCN(Cc1nc(-c2ccc(F)c(OC)c2)oc1C)CC1CCCO1` (configuration not stated), the INHIBITION was -12.1%.
For the compound `Cc1ccc(N2CCCC(NCc3ccc(-n4ccnc4)cc3)C2)nn1` (configuration not stated), the INHIBITION is 11.5%.
In the case of `Cc1nn(C)c(C)c1CC(=O)NCC1(C(N)=O)CCOCC1`, the INHIBITION is on record as 47.7%.
Turning to `Cc1nn(C)c(C)c1-c1cc(-c2cc(CC(=O)O)cs2)nc(N)c1C#N`, the INHIBITION came out at 45.8%.
Take `Cc1ccc(N(CCC#N)C(=O)CN2CCCC2c2cccs2)cc1` (configuration not stated): the INHIBITION was found to be -3.48%.
On to `Cc1cc(CN(C)C(=O)NC(C)Cc2ccco2)no1` (configuration not stated), for which the INHIBITION was 34.2%.
Turning to `COc1ccc(CN2CCC3(CC2)CCN(CC(C)C)C3=O)cc1`, the INHIBITION is on record as 13.2%.
As to `CCC(O)CN1CCN(C(=O)c2ccn(C)c(=O)c2)CC1` (configuration not stated), the INHIBITION is recorded as 13.3%.
On to `COc1cc(N2CCC3(CC2)CN(CCO)c2ccccc23)ncn1`, for which the INHIBITION turned out to be 93.1%.
The same measure for `O=C(C1CCCC1)N1CC2(CCN(C3COC3)C2)OCc2ccccc21` (configuration not stated): 53.2%; for `COc1ccc2c(c1)[nH]c1c(N(C)CC3OCCO3)ncnc12`: -13.6%.
`CN1CCN(Cc2cccnc2)C2(CCN(Cc3ccccn3)C2)C1=O` (configuration not stated): the INHIBITION was found to be -16%.
For `COc1cc(C(=O)N2CC3(CCNCC3)c3cc(Cl)ccc32)ccn1` the value was -17.1%.
With `O=C(CCNC(=O)c1cnccn1)Nc1ncc[nH]1`, the INHIBITION is listed as 59.1%.
For `CC(NC1(CNC(=O)OC(C)(C)C)CCOCC1)c1ccccc1` (configuration not stated), the INHIBITION is on record as 36.6%.
As to `Cc1nn(C)c(Cl)c1C1CCCN1CC(=O)NC1CCCC1` (configuration not stated), the INHIBITION was found to be 53%.
On to `Cc1ccsc1CN(C)Cn1nccc1-c1cccnc1`, for which the INHIBITION is 5.79%.

(Values after ChEMBL document CHEMBL4513216, “Probing the Open Global Health Chemical Diversity Library for Multistage-Active Starting Points for Next-Generation Antimalarials” (ACS Infect Dis, 2020).)
